# Bioassay records from PubChem BioAssay.
# This is a sample that favours compounds with a hit; in the whole collection about 1.8% have one here.
# LYPLA2 counter – blocks human lysophospholipase 2, a PME1 counter-screen. O95372. inhibition, % at 5.9 µM. recombinant LYPLA2, FP-Rh probe fluorescence polarization. AID 2177. 320,000 tested, 0.38% active;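 active = inhibition above the screen-wide mean plus 3 SD, limit set per campaign, cut at about 26% in these data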
# Fam108B counter – Fam108B inhibition, counter-screen for RBBP9 inhibitors; recombinant Fam108B, FP-Rh probe fluorescence polarization; inhibition, % at 9.51 µM; 300,000 tested, 0.33% active;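 active = inhibition above the screen mean inhibition plus 3 SD, computed separately per campaign, cut at about 18% in these data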;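 also: inhibitors lower polarization as less probe binds the enzyme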
# LYPLA1 inh – counter-screen for PME1 inhibitors: inhibitors of human LYPLA1 | O75608 | recombinant LYPLA1, FP-Rh probe fluorescence polarization | inhibition, % at 5.9 µM | 320,000 tested, 0.16% active | AID 2174;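 active = inhibition above the mean of all tested compounds plus 3 SD, set per campaign, cut at about 14% in these data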;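 also: inhibitors block serine hydrolase probe labeling of LYPLA1 so polarization falls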
# Target sequence (O75608 whole entry, looked up): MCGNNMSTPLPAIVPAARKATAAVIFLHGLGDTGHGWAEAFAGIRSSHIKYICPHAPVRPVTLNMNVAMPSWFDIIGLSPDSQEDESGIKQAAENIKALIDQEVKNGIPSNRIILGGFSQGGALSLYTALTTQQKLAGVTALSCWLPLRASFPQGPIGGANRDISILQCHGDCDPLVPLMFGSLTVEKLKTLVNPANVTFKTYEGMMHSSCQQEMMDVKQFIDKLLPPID
# PME-1 primary – PME-1 (human) inhibition | Q9Y570 | recombinant PME-1, FP-Rh probe fluorescence polarization | inhibition, % at 5.9 µM | 320,000 tested, 0.53% active | AID 2130;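 active = inhibition above the campaign mean of all compounds plus 3 SD, cut at about 26% in these data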;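 also: competitive labeling of PME-1 active site by serine hydrolase directed probe; inhibitors block probe labeling so polarization falls and inhibition rises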
# PAD4 inh – blocks human protein arginine deiminase 4. recombinant PAD4, RCA probe fluorescence polarization. inhibition, % at 6.36 µM. 330,000 tested, 0.41% active;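 active = percent inhibition above a cutoff equal to the mean of all tested compounds plus 3 SD, cut at about 15% in these data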
# GSTO1 counter – counter-screen for RBBP9 inhibitors: inhibitors of human GSTO1; P78417; recombinant GSTO1, activity-based probe fluorescence polarization; inhibition, % at 5.96 µM; 300,000 tested, 1.1% active;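 active = inhibition above the campaign mean inhibition plus 3 SD, cut at about 35% in these data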
# Target sequence (P78417 whole entry, looked up): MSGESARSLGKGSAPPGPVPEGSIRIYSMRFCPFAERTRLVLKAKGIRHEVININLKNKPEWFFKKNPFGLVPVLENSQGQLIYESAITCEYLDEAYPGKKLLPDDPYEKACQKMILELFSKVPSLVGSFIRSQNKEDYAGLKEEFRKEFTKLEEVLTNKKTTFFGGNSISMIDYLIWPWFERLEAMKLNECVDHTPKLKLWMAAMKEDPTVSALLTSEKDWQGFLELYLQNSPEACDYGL
# Fam108b confirm – confirmation of mouse Fam108b serine hydrolase inhibitors | 930 tested, 44% active | shares compounds with Fam108B counter | inhibition, % at 9.51 µM | recombinant Fam108b, FP-Rh probe fluorescence polarization;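 active = inhibition above a limit from the primary screen, the mean over all compounds plus 3 SD, cut at about 19% in these data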;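 also: inhibitors free the probe so polarization falls as inhibition rises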
# Fam108b ABPP HTS – mouse ABHD17B inhibition | shares compounds with Fam108B counter | recombinant Fam108b, gel-based ABPP, fluorophosphonate probe | inhibition, % at 20 µM | 260 tested, 44% active | AID 588649; in the data active = inhibition above about 40%
# Hits are given with their value; – = inactive; · = no result shown.
SMILES,LYPLA2 counter,Fam108B counter,LYPLA1 inh,PME-1 primary,PAD4 inh,GSTO1 counter,Fam108b confirm,others
Cc1ccc2nc(-c3ccc(NC(=O)CSCC(=O)O)cc3)sc2c1,–,–,–,–,–,–,·,
CC(NC(=O)c1ccco1)C(=O)N1CCN(c2ccccc2)CC1 (stereo not drawn),–,–,–,–,–,–,·,
Oc1ccc(-c2csc(Nc3ccccn3)n2)c(O)c1,–,19,–,–,–,–,–,
O=C(Nc1nncs1)c1cc(S(=O)(=O)N2CCCCC2)ccc1Cl,–,–,–,–,–,–,·,
NNc1nc2c(-c3ccc(F)cc3)nnn2c2ccccc12,–,26,–,–,–,–,–,
NNc1nc2c(-c3ccc(Cl)cc3)nnn2c2ccccc12,–,55,–,–,–,–,65,Fam108b ABPP HTS=–
O=C(c1cc([N+](=O)[O-])ccc1N1CCCCC1)N1CCCCC1,–,38,–,–,–,–,–,
CCN(CC)S(=O)(=O)c1cccc(NC(=O)C2CC(=O)N(c3ccc4c(c3)OCCO4)C2)c1 (stereo not drawn),–,–,–,–,–,–,·,
COc1cccc(NS(=O)(=O)c2ccc3c(c2)C2C=CCC2C(c2ccc(C(=O)O)cc2)N3)c1 (stereo not drawn),–,43,–,–,–,–,–,
CCOC(=O)c1ccccc1Nc1cn(C(C)=O)c2ccccc12,–,–,–,–,–,–,·,
O=C(CCC(=O)OCc1ccc(C(=O)Oc2ccccc2)cc1)Nc1cccc2ccccc12,–,–,–,–,–,–,·,
CC1CCCCN1S(=O)(=O)c1ccc2c(c1)CCN2C(=O)C1CC1 (stereo not drawn),–,–,–,–,–,–,·,
COc1ccc(/C=C2\SC(=S)N(CC(=O)OCC(=O)Nc3cc(Cl)cc(Cl)c3)C2=O)cc1,–,27,–,–,–,–,78,Fam108b ABPP HTS=85
CCCC(NC(=O)C(C)Sc1nnnn1C1CC1)c1ccccc1 (stereo not drawn),–,·,–,–,–,·,·,
COc1ccc(/C=C2/SC(=S)N(CCCC(=O)Nc3cccc(O)c3)C2=O)cc1,–,–,–,–,–,–,·,
O=C(Nc1ccc(-c2nc3ccccc3o2)cc1)c1ccc(N2CCOCC2)c([N+](=O)[O-])c1,–,20,–,–,–,–,–,
CCc1ccc(N2CC(C(=O)Nc3nnc(CC)s3)CC2=O)cc1 (stereo not drawn),–,–,–,–,–,–,·,
COc1cc2c(c(OC)c1OC)-c1ccc(N(C)CC(OC)OC)c(=O)cc1[C@@H](NC(C)=O)CC2,–,19,–,–,–,–,–,
O=S(=O)(O)c1cc(O)ccc1O,–,–,–,–,–,–,·,
COc1cc(-c2nc(-c3ccc4c(c3)-c3ccccc3S4(=O)=O)c(-c3ccccc3)[nH]2)cc(OC)c1O,–,32,–,–,–,–,37,Fam108b ABPP HTS=80
CCOc1cc(/C=C2\N=C(SC)SC2=O)cc([N+](=O)[O-])c1OC(C)=O,–,22,–,–,–,–,–,
CCCCNC(=O)c1sc(=S)n2c1[nH]c(=O)c1ccccc12,–,27,–,–,–,–,32,Fam108b ABPP HTS=–
Nc1ccc2nc(-c3cccc(-c4nc5ccc(N)cc5[nH]4)c3)[nH]c2c1,–,25,–,51,–,–,146,Fam108b ABPP HTS=90
Cc1ccccc1N1Cc2ccccc2C1,–,–,–,–,–,–,·,
COCC(=O)N(Cc1cc2cc(OC)ccc2[nH]c1=O)c1ccc(C)cc1,–,23,–,–,–,–,–,
SMILES,LYPLA2 counter,Fam108B counter,LYPLA1 inh,PME-1 primary,PAD4 inh,GSTO1 counter,Fam108b confirm,others
O=C1c2ccccc2C(=O)N1CCCCSc1nnnn1-c1ccccc1,–,–,–,–,–,–,·,
O=C(Nc1cccc(-c2csc(Nc3ccc(Cl)cc3)n2)c1)c1ccccc1,–,24,–,–,–,–,20,
O=C(CSc1nnc(-c2ccco2)o1)c1ccccc1,–,–,–,–,–,–,·,
COc1ccc([N+](=O)[O-])cc1NC(=O)C1C2C=CC(C2)C1C(=O)O (stereo not drawn),–,19,–,–,–,–,–,
Cc1cc(O)c(Sc2ncn[nH]2)cc1NS(=O)(=O)c1ccc(Cl)cc1,–,·,–,–,–,·,·,
COc1ccc(NC(=S)Nc2ccc3nc(C)c(C)nc3c2)cc1,–,–,–,–,–,–,·,
c1ccc2c(c1)nnn2-c1ncnc2sc3c(c12)CCCC3,–,–,–,–,–,–,·,
CCCC#CCN1CCN(C23CC4CC(CC(C4)C2)C3)CC1,–,18,–,–,–,–,–,
CC1Nc2nc(N(C)C)[nH]c(=O)c2NC1C (stereo not drawn),–,–,–,–,–,–,·,
O=C1Nc2ccc(Br)cc2C12NNc1ccccc1O2 (stereo not drawn),–,21,–,38,–,–,–,
CC1CCN(C(=O)Nc2ccc3nsnc3c2)CC1,–,–,–,–,–,–,·,
CN(C)S(=O)(=O)c1cccc(NC(=O)c2cc(=O)[nH]c3ccccc23)c1,–,–,–,–,–,–,·,
Cc1ccc(NC(=O)CN(C)C(=O)COC(=O)c2ccc(Cl)cc2O)cc1,–,·,–,–,–,·,·,
Cc1ccc(S(=O)(=O)N(C)C)cc1NC(=O)C1CCCCN1S(=O)(=O)c1ccccc1 (stereo not drawn),–,·,–,–,–,·,·,
C[C@]12CC[C@@H]3c4ccc(O)cc4CC[C@H]3[C@@H]1CC[C@@H]2O,–,–,–,–,–,–,·,
CCOC(=O)C1=C(C)N=c2sc(=Cc3ccc(O)c([N+](=O)[O-])c3)c(=O)n2C1c1ccccc1OC (stereo not drawn),·,·,·,·,·,·,·,Fam108b ABPP HTS=–
CCOC(=O)N1CCN(C(=O)Cc2ccc(Cl)cc2)CC1,–,–,–,–,–,–,·,
S=C(Nc1ccc(-c2nc3ccccc3[nH]2)cc1)Nc1cccnc1,–,–,–,–,–,–,·,
CSC1=NSC2=NC(=O)/C(=C/c3coc4ccccc4c3=O)C(=N)N12,–,41,–,–,–,–,52,Fam108b ABPP HTS=–
C/C(=N\NC(=O)c1ccc(-c2ccccc2)cc1)C1C(=O)c2ccccc2C1=O,–,27,–,–,–,–,25,
CC(CN1CCCCC1)OC(=O)COc1ccc(Br)cc1 (stereo not drawn),–,–,–,–,–,–,·,
Oc1cccc(NC(=S)N=Nc2c(O)[nH]c3ccc(Br)cc23)c1,–,24,–,33,–,–,–,
CC(=O)c1cccc(NC(=O)CSc2nc(=O)n(CCN3CCOCC3)c3c2CCCC3)c1,–,–,–,–,–,–,·,
CCc1ccc(C(C(=O)NC2CCCCC2)N(C(=O)c2csnn2)C2CC2)cc1 (stereo not drawn),–,–,–,–,–,–,·,
O=[N+]([O-])c1ccc(Sc2ccccc2)nc1,–,–,–,–,–,–,·,
